Laboratory results taken from PubChem BioAssay AID602281 (The Scripps Research Institute Molecular Screening Center, 2012).
About 2,900 (0.81%) of roughly 360,000 compounds were called active. The sample holds actives, similar compounds and a random draw of the others, so the mix is not that of the screen. Values without a mark were called inactive.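 How the source made its calls: active means inhibition above the mean inhibition across every tested compound plus 3 SD (cut at about 22% in these data); inactive means the rest.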

What follows are compounds tested against Perilipin-5 (Homo sapiens) + 1-acylglycerol-3-phosphate O-acyltransferase ABHD5 (Homo sapiens) (UniProt Q00G26+Q8WTS1) (assay: blockers of ABHD5 binding to perilipin-5 – cell lysate, split luciferase complementation, luminescence, primary screen (AID 602281;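 further: 0% = DMSO only wells and the 100% control is not disclosed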)). Conditions: Split G. princeps luciferase complementation, 4 h, at 4 µM, stronger effect = higher value.
Chain of Perilipin-5 (Homo sapiens) + 1-acylglycerol-3-phosphate O-acyltransferase ABHD5 (Homo sapiens) (Q00G26 whole entry, looked up): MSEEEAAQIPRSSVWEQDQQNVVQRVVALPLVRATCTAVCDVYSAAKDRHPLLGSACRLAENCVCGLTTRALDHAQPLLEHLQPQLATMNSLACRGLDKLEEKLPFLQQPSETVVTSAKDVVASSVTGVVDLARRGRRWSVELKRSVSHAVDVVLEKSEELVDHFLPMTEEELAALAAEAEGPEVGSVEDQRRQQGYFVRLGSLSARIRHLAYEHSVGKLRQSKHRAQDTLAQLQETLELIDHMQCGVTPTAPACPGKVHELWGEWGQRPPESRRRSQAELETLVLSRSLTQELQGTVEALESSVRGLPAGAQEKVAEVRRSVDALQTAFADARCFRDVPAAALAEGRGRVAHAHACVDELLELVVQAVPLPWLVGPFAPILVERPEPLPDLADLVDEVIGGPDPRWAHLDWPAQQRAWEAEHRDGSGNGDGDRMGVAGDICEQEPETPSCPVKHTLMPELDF
Chain of Perilipin-5 (Homo sapiens) + 1-acylglycerol-3-phosphate O-acyltransferase ABHD5 (Homo sapiens) (Q8WTS1 whole entry, looked up): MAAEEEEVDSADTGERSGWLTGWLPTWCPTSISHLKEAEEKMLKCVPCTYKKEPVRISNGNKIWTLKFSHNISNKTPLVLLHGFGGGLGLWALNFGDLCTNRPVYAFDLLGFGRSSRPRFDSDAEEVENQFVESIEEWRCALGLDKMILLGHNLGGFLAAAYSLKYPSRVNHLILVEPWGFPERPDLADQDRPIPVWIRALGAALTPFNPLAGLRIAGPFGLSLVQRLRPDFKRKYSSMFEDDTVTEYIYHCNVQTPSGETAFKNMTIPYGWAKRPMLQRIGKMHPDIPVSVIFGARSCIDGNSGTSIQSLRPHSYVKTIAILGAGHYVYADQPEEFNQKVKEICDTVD

Row | SMILES | inhibition
1 | COC(=O)[C@@]12C[C@@H](CC(=O)N3CCC(c4ccccc4)CC3)C(=O)N(Cc3ccccc3)C1=CCC(C)(C)C2 | 4.36%
2 | Cc1ccc(S(=O)(=O)N(C)C)cc1NC(=O)c1ccccc1Br | -0.6%
3 | Cc1ccn2c(=O)nc(SCC(=O)NCc3ccc4c(c3)OCO4)nc2c1 | -8.67%
4 | CC1(C)CCSC(/C=C/c2ccccc2)=N1 | 40.5% (active)
5 | NC1=NC(=O)S/C1=C\c1ccc(O)cc1 | 7.71%
6 | COC(=O)C[C@H]1C=C[C@H](NC(=O)c2ccc(F)cc2)[C@@H](CO)O1 | 7.9%
7 | Cc1ccnc(NC(=O)CCC(=O)N(CC(=O)NCCc2ccccc2)Cc2cccs2)c1 | 1.17%
8 | CC(C)CNC(=S)NNC(=O)c1nn(C)cc1Cl | -4.74%
9 | CCS(=O)(=O)Nc1ccc(C2=NN(S(=O)(=O)c3ccc(F)cc3)C(c3ccco3)C2)cc1 (centres undefined) | 29.4% (active)
10 | Cc1cc(C)nc(NC(=O)/C=C/c2ccc(Cl)cc2)n1 | 0.69%
11 | COc1ccc(S(=O)(=O)N2CCN(C(=O)NC3CCCCC3)CC2)cc1 | -2.23%
12 | O=C(Nc1ccccc1N1CCCC1)c1ccc(F)c(S(=O)(=O)N2CCOCC2)c1 | -7.04%
13 | O=C(NCc1ccccn1)c1c(O)c2c([nH]c1=O)CCCC2 | 3.03%
14 | COc1ccc(-c2cnc3c(c2)C(=O)N([C@H](C)CO)C[C@@H](C)[C@H](CN(C)Cc2ccccc2)O3)cc1 | 4.36%
15 | Cc1ccc2nc(-c3ccco3)c(Cc3cccc(Cl)c3)n2c1 | 32.1% (active)
16 | O=C(CCl)Nc1ccc(Sc2ccc(NC(=O)CCl)cc2)cc1 | 28.2% (active)
17 | COc1ccc(C2=NOC3(CC(=O)N(c4ccc(Cl)cc4)C3=O)C2)c(OC)c1 (centres undefined) | 0.13%
18 | Cc1nc(-c2ccc(Cl)cc2)sc1C(=O)CBr | 9.2%
19 | COc1ccccc1CN(C)c1nnnn1-c1ccccc1 | -3.16%
20 | COc1cccc(OC)c1CN(C)C(=O)c1cnccc1C(F)(F)F | 4.28%

Row | SMILES | inhibition
21 | N#Cc1ccccc1S(=O)(=O)N1CCN(Cc2c(O)ccc3ccccc23)CC1 | 27.7% (active)
22 | CCC(C(=O)OCCN(CC)CC)c1ccccc1 (centres undefined) | 49.6% (active)
23 | CC(C)OCCCNC(=O)CNC(=O)c1cccs1 | 3.5%
24 | O=C(NCc1ccccc1Cl)c1csc([C@@H]2O[C@H](CO)[C@@H](O)[C@H]2O)n1 | -7.69%
25 | O=C(COc1nsnc1N1CCOCC1)Nc1ccccc1Cl | 0.63%
26 | CN=C(c1ccccc1)c1c(C)cccc1C | 4.42%
27 | COCCNC(=O)c1ccc(Cn2c(SCC(=O)NCC3CCCO3)nc3ccc(Br)cc3c2=O)cc1 (centres undefined) | -3.04%
28 | Fc1cccc(Cc2c(-c3ccc(Cl)cc3)nc3ccc(Cl)cn23)c1 | 11.5%
29 | N#Cc1ccccc1S(=O)(=O)N1CCN(C(=O)c2cc(-c3ccccc3)nn2-c2ccccc2)CC1 | -8.95%
30 | Cc1cc(C)c(C#N)c(SCS(=O)c2ccc(C(C)(C)C)cc2)n1 (centres undefined) | 5.68%
31 | Cc1cc(C)n(CC(O)COc2ccc(C(C)(C)C)cc2)n1 (centres undefined) | -1.93%
32 | CC1(C(=O)NS(=O)(=O)c2ccc(C#N)cc2)CCN1C(=O)c1ccc(C2CCCCC2)cc1 (centres undefined) | -0.02%
33 | O=[N+]([O-])/C=C/c1ccc2c(ccn2Cc2ccccc2)c1 | 92% (active)
34 | Cc1ccc(-c2ccc(CN3C(C(C)C)C(=O)N(Cc4cn(CCC5OCCCO5)nn4)CCS3(=O)=O)cc2)cc1 (centres undefined) | -3.62%
35 | CN1c2ccc(C=O)c3c(C=O)ccc(c23)N(C)C1(C)C | 7.33%
36 | COc1ccccc1-c1sc2ccccc2c1-c1ccc(Br)nc1 | -7.49%
37 | CCC(C)CN1C(=O)CSCC1(C)C(=O)NCc1ccccc1 (centres undefined) | -0.17%
38 | O=C(Cn1cc(C(=O)C2CC2)c2ccccc21)Nc1ccccc1Cl | -0.4%
39 | Cc1ccc(C(=O)Cc2nnc(C)s2)cc1 | 10.8%
40 | CC1Cc2[nH][nH]c(=O)c2C(C2CCCC2)O1 (centres undefined) | 8.22%

Row | SMILES | inhibition
41 | COc1ccccc1CNS(=O)(=O)c1cc(C(=O)NCc2ccccn2)c(Cl)cc1Cl | 2.36%
42 | Cc1cc(O)ccc1-c1cc(C(=O)NCc2cc(C(F)(F)F)cc(C(F)(F)F)c2)[nH]n1 | -13.6%
43 | COc1cccc2cc(C(C)N(CCCN3CCOCC3)C(=O)Nc3ccc(Cl)cc3)oc12 (centres undefined) | 7.7%
44 | N#Cc1ccc(C2N=C(c3ccccc3)NO2)cc1 (centres undefined) | 5.57%
45 | Fc1ccc(CNCc2ccc(Br)cc2)cc1 | 3.28%
46 | CCOC(=O)C(Cc1ccc(N)cc1)N1C(=O)c2ccccc2C1=O (centres undefined) | -1%
47 | Cc1cccc(NC(=O)c2ccc3nsnc3c2)c1C | 122% (active)
48 | Cc1cc2c(c(=O)n1C)C(C(C)C)C(C#N)=C(N)O2 (centres undefined) | 1.5%
49 | Nc1ccc2nc3c(=O)[nH]c(=S)[nH]c3nc2c1 | 35% (active)
50 | CCN(CC(=O)Nc1ccc(Cl)c(S(=O)(=O)N(C)C)c1)Cc1nc2ccccc2c(=O)[nH]1 | -4.43%
51 | CCCC/C(C)=N/NC(=O)NC1CCCCC1 | -3.36%
52 | CCS(=O)(=O)Nc1ccc(C(=O)NCCSc2ccccc2)cc1 | -5.43%
53 | CS(=O)(=O)N1CCCCC1c1cc(C(=O)NCc2ccccc2)no1 (centres undefined) | -1.92%
54 | COc1ccc(NC(=O)/C(Cl)=C(/Cl)S(=O)Cc2ccc(C)cc2)cn1 (centres undefined) | 96.3% (active)
55 | Cn1cc(S(=O)(=O)N2CCN(c3ccc(F)cc3)CC2)c(=O)n(C)c1=O | 2.58%
56 | COc1ccccc1CNC(=O)Cn1cc2c(n1)CCCC2 | 8.04%
57 | O=S(=O)(NC1CC1)c1ccc(F)c(F)c1 | 7.64%
58 | CCOc1ccc(N(CC(=O)NCCc2ccc(OC)cc2)S(C)(=O)=O)cc1 | -0.93%
59 | O=C(NNc1ccccn1)c1ccc(Cl)nc1 | 74% (active)
